Source: PubChem BioAssay (National Center for Advancing Translational Sciences (NCATS))
Shown are actives, neighbours in structure and some others; about 19% of the full set was active somewhere.
DT40 TDP1 no CPT: qHTS for Inhibitors of human tyrosyl-DNA phosphodiesterase 1 (TDP1): qHTS in cells in absence of CPT | DT40 Tdp1-/- hTDP1 cells, no CPT, ATP luminescence, 48 h | Potency, µM (doses to about 46.2 µM), without a hit: at the top dose activity change, negative = growth inhibition, actives largely listed as inhibitors | 420,000 compounds, 15% hits | AID 686978, 2013; note: nearly all actives have a fitted effect of over 55% in size
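Readout: luminescence from CellTiter-Glo after 30 min in the dark at RT. Cells: DT40 Tdp1-/- with stable hTDP1, 400/well. Exposure: compounds alone, ≥48 hr, 37 °C.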
KB-V1 cytotox: qHTS assay for MDR1-selective chemotherapeutics: Primary screen using the drug-selected MDR subline cells KB-V1; KB-V1 MDR cells viability, CellTiter-Glo, 72 h; Potency, µM (top dose mostly 46.1 µM), most hits filed as cytotoxic; 400,000 compounds, 3.4% hits; note: nearly all actives have a fitted effect of over 60% in size
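Readout: CellTiter-Glo luminescence, 10 min after addition. Cells: KB-V1 MDR subline, 72 h at 37 degrees C with compound. Analysis: corrected, normalized data fitted to concentration-effect curves.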
KB-3-1 tox: qHTS assay for MDR1-selective chemotherapeutics: Primary screen using the parental adenocarcinoma cell KB-3-1; KB-3-1 viability, CellTiter-Glo ATP luminescence, 72 h; Potency, µM (titrated, usually from 46.1 µM), most hits filed as cytotoxic; 400,000 compounds, 1.4% hits; note: nearly all actives have a fitted effect of over 60% in size
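72 h, 37 °C compound treatment of KB-3-1 parental cells; CellTiter-Glo added, 10 min, luminescence read. Data corrected against DMSO-only plates and normalized before curve fitting.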
HT1080-NT tox: qHTS for induction of synthetic lethality in tumor cells producing 2HG: qHTS for the HT-1080-NT fibrosarcoma cell line | HT-1080-NT fibrosarcoma viability, CellTiter-Glo ATP luminescence, 48 h | Potency, µM (highest dose often 46.1 µM), inactives show top-dose activity, negative = less viability, hits mostly cytotoxic | 360,000 compounds, 1.6% hits | AID 686970, 2013;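 note: NT is the 2HG producing partner of a matched IDH1 knockdown line; 0% = DMSO-treated cells and -100% = media-only wells without cells; nearly all actives have a fitted effect of over 55% in size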
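Luminescent CellTiter-Glo readout after 48 hours of compound exposure at 37 degrees C defined viability of HT-1080-NT cells. Activity was normalized to DMSO wells and cell-free media wells; concentration-response curves were fitted and assigned curve classes.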
TDP1 cell CPT: qHTS for Inhibitors of human tyrosyl-DNA phosphodiesterase 1 (TDP1): qHTS in cells in presence of CPT. Potency, µM (top dose mostly 46.2 µM), for inactives: at the highest dose activity change, negative = growth inhibition, hits mostly inhibitors. 420,000 compounds, 12% hits. AID 686979, 2013. chicken DT40 Tdp1-/-;hTDP1 cells + 20 nM CPT, ATP luminescence, 48 h; note: nearly all actives have a fitted effect of over 55% in size
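Cell growth measured by CellTiter-Glo luminescence after a minimum 48 h, 37 C compound exposure with 20 nM CPT in Tdp1-knockout DT40 cells stably expressing hTDP1, seeded 400/well; qHTS titration format.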
HT1080 IDH1KD tx: qHTS for induction of synthetic lethality in tumor cells producing 2HG: qHTS for the HT-1080-IDH1KD cell line | Potency, µM (highest dose often 46.1 µM), for inactives: at the top dose activity, negative = toxicity, usual class: cytotoxic | HT-1080 IDH1 knockdown viability, ATP luminescence, 48 h | AID 686971, 2013 | 360,000 compounds, 2% hits;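 note: 0% = DMSO wells and -100% = cell-free medium wells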
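IDH1KD HT-1080 cells, 750/well, RPMI + 5% FBS; compound pinned after 2 h settling; 48 h, 37 °C; CellTiter-Glo luminescence; % activity normalised to DMSO and no-cell wells; curves fitted, classed by r2 and efficacy.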
Numbers without * were called inactive; i = inactive; ? = inconclusive; / = no result shown. Calls come from the whole dose curve; as a rule, active = well fitted curve in the direction sought with a large enough effect; inconclusive = small, poorly fitted or top-dose-only effect, or another doubt; inactive = no such curve, though single readings can be large; an effect the other way counts as inactive or inconclusive. Unless noted, % is set by controls: 0 for no effect and ±100 for the full control effect; potency is the fitted concentration of half-maximal effect.

SMILES	DT40 TDP1 no CPT	KB-V1 cytotox	KB-3-1 tox	HT1080-NT tox	TDP1 cell CPT	HT1080 IDH1KD tx
O=C(CN1CCCCCC1=O)N1CCN(S(=O)(=O)c2cccs2)CC1	1%	i	i	9%	-13%	2%
CCOc1ccccc1CNCc1ccc(F)cc1	?	i	i	-16%	-3%	6%
CCC(C)NC(=O)CSc1nc2n[nH]c(C)c2c(=N)n1-c1ccc(OC)cc1 (stereo not drawn)	18µM*	i	i	1%	16µM*	-3%
COc1cc(/C=C2\SC(N)=NC2=O)cc(Cl)c1O	?	i	i	-2%	-24%	-12%
O=c1c2ccccc2nc(/C=C/c2c[nH]c3ccccc23)n1-c1ccc([N+](=O)[O-])cc1	?	i	i	0%	10µM*	0%
O=C1NC[C@H](CCCCN2CCN(CCc3ccccc3)C(=O)C2=O)N(Cc2ccccc2)C1=O	0%	i	i	5%	1%	13%
CC12CCC(/C(=C/NNc3ccc([N+](=O)[O-])cc3[N+](=O)[O-])C1=O)C2(C)C (stereo not drawn)	18µM*	i	i	-15%	18µM*	-25%
COc1cccc(C(=O)NC2CC(C)(C)Cc3c2cnn3-c2cccc(F)c2)c1OC (stereo not drawn)	18µM*	i	i	-14%	23µM*	-17%
CC(=O)c1ccc(NC(=O)Nc2cccc(Cl)c2)cc1	?	?	i	?	21µM*	?
CCOC(=O)C1CCN(C(=O)CCNC(=O)c2ccccc2OC)CC1	-19%	i	i	3%	-1%	2%
Cc1ccc(S(=O)(=O)NC(=O)NC(C)c2ccc(F)cc2)cc1 (stereo not drawn)	-3%	?	i	-5%	-5%	8%
COC(=O)[C@]12CCCCC=C1N(CCc1ccc(OC)c(OC)c1)C(=O)[C@H](CC(=O)NCC13CC4CC(CC(C4)C1)C3)C2	?	18µM*	?	?	?	?
Cc1ccc(Nc2nc(NCc3ccco3)c3ccccc3n2)cc1	2.6µM*	?	?	?	2.6µM*	23µM*
Nc1ccc2c(c1)C(=NO)c1ccccc1-2	8.2µM*	i	i	0%	18µM*	-2%
[O-]/[N+](=N\Nc1ccc(Cl)cc1)c1ccccc1	-28%	?	i	-11%	1%	-11%
COc1ccccc1NC(=O)C1CCN(S(=O)(=O)c2ccc3c(c2)NC(=O)C(C)S3)CC1 (stereo not drawn)	?	i	i	?	?	-4%
CCCn1nnnc1SCC(=O)N1CCCCC1	9%	i	i	23%	14%	23%
O=C(COc1ccc(S(=O)(=O)N2CCOCC2)cc1Cl)NC1CCCCC1	-21%	/	/	-6%	?	-9%
COc1cccc(N2CCN(C(=O)CN3C(=O)NC(C)(c4ccc5ccccc5c4)C3=O)CC2)c1 (stereo not drawn)	16µM*	i	i	-12%	13µM*	-6%
O=C(C1CCN(Cc2ccccc2)CC1)N1CCN(C/C=C/c2ccccc2)CC1	23µM*	i	i	-21%	?	-22%
O=C(Nc1ccc2c(c1)CCC2)c1cnn2c1NC(=C1CC1)C=C2C(F)F	?	i	i	/	?	/
CCOCCc1nn2c(=O)cc(COC(=O)C(CC)c3ccccc3)nc2s1 (stereo not drawn)	?	i	i	/	?	/
CCNC(=O)N(C)[C@H]1C[C@H]2c3[nH]c4ccccc4c3CCN2C[C@H]1[C@H](C)O	5%	i	i	11%	-17%	5%
COc1cccc(N(CC(=O)NCCSc2ccc(Cl)cc2)S(C)(=O)=O)c1	-29%	16µM*	i	-7%	-23%	-2%
CCc1ccc(N=CC23c4ccccc4C(c4ccccc42)C2C(=O)N(c4ccc(OC)cc4)C(=O)C23)cc1 (stereo not drawn)	18µM*	i	i	?	?	?
SMILES	DT40 TDP1 no CPT	KB-V1 cytotox	KB-3-1 tox	HT1080-NT tox	TDP1 cell CPT	HT1080 IDH1KD tx
CCOc1ccccc1NC(=O)C1CCN(S(=O)(=O)c2ccc3[nH]c4c(c3c2)CCCCC4)CC1	?	i	i	/	?	/
Cc1cc(=O)oc(C)c1C(=O)Nc1cccnc1Cl	1%	i	i	8%	2%	8%
CCc1ccc(-c2cn(C3CCCCC3)c(=S)[nH]2)cc1	8.2µM*	?	i	0%	?	?
Nc1cccc(Oc2ccc3c(c2)C(=O)NC3=O)c1	-1%	i	i	?	22%	?
O=C(Nc1cc(-c2ccccc2)nn1-c1ccccc1)c1ccccc1F	?	i	i	-8%	?	0%
CC(C)(C)[C@@H]1COC(=O)[C@H](Cc2ccc(F)cc2)CC/C=C\C[C@@H](CC(=O)N(CCO)Cc2ccccc2)C(=O)N1	23µM*	?	?	-8%	5.8µM*	-1%
COc1ccc(CCNC(=O)c2cc([C@@H](NC(=O)OC(C)(C)C)C(C)C)sc2N)cc1OC	18µM*	?	i	-3%	16µM*	-1%
O=C(CCC(=O)c1ccc(F)cc1)Nc1cccc(S(=O)(=O)Nc2cccc(Cl)c2)c1	23µM*	i	i	-19%	15µM*	-30%
COc1cc(/C=C2\SC(=Nc3ccccc3)N(Cc3ccco3)C2=O)ccc1OC(C)C(=O)O (stereo not drawn)	-17%	i	?	-12%	7%	1%
COC(=O)CSc1nnc(-c2ccc(S(=O)(=O)NCc3ccccc3Cl)cc2)o1	?	i	i	-5%	?	1%
CCOC(=O)c1[nH]c2c(c1Cc1ccccc1OC)C(=O)CC(c1ccc(OCC)cc1)C2 (stereo not drawn)	9.2µM*	i	i	/	8.2µM*	/
CCN(CC)S(=O)(=O)c1ccc(N2CCOCC2)c(NC(=O)c2ccc3c(c2)OCCO3)c1	21µM*	i	i	2%	16µM*	0%
